Experimental findings from PubChem BioAssay are described below.

SMILES strings stand for the structures. Active and inactive are the calls of the source.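 How the source made its calls, unless noted: active means visually confirmed hit in the image check and inhibition above 20%; inconclusive means visually confirmed hit but inhibition not above 20%; inactive means no visual hit in the image check.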

Experiment [1] can be described thus: inhibitors of TNFa-induced NFkB p65 translocation, primary screen, imaging, HUVEC, MLSMR starter and 10KST1 sets (AID 438;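 active means inhibition above 20% together with a positive visual image hit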;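 further: compound added about 3h40 before a 20 min TNFalpha stimulation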;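 on inhibition: signal is the nuclear over cytoplasmic p65 intensity ratio per well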). Conditions: HUVEC TNFa-induced p65 nuclear translocation; cell count: measured here: nuclei count (cytotoxicity indicator), at 2.08 µM; inhibition: at 2 µM, stronger effect = higher value, 0% TNFa-plus-vehicle, 100% no-TNFa wells.
Experiment [2] can be described thus: reduction of polyQ htt aggregates in cells – imaging, exon1htt(103Q)mCFP cells, high-content imaging, primary screen (AID 483;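 active means visual image review flags a hit and inhibition of aggregation exceeds 20%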;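 further: compound exposure lasted 3 days before fixation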;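 on nuclei count: percent of the per-plate median nuclei count of sample wells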). The conditions noted are these: exon1htt(103Q)mCFP cell line, aggregate imaging, at 2 µM; inhibition of aggregation: stronger effect = higher value; nuclei count: measured here: cell count, toxicity.
Experiment [3] is described as follows: endothelial E-selectin expression blockers – imaging, HUVEC, immunofluorescence, MLSMR starter and 10KST1 sets, primary screen (AID 487).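 On inhibition: signal is fraction of cell area covered by stained E-selectin grains.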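 On nuclei count: 100% = median nuclei count of all wells on the same plate.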 The conditions noted are these: HUVEC TNFalpha-induced E-selectin immunofluorescence imaging, at 2 µM; inhibition: stronger effect = higher value; nuclei count: measured here: cell number, toxicity.
The target in experiment [4] is Voltage-gated potassium channel subunit beta-2 (Rattus norvegicus) (UniProt P62483). Put plainly: inhibitors of rat Kvbeta2 reductase activity – biochemical, NADPH fluorescence, primary screen (AID 622;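 active means fluorescence slope higher than the sample average by over 3 SD, cut at about -0.22 in these data, passing the limit was not always enough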;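 further: slope of raw intensity against log time taken from 70 to 1610 s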). The conditions noted are these: recombinant KvBeta, 4-cyanobenzaldehyde reduction, at 10 µM, stronger effect = higher value.
For experiment [5] the target is unchanged. Put plainly: enhancers of rat Kvbeta2 NADPH turnover – biochemical, NADPH fluorescence, primary screen (AID 623;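 active means NADPH fluorescence slope more negative than the mean of all samples by about 3 SD, 99.7% confidence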;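 further: fluorescence intensity change per second fitted from 20 to 320 s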). Conditions: Recombinant KvBeta, NADPH fluorescence decrease slope, 10 min; at 10 µM; stronger effect = lower value.
Experiment [6] deals with Alpha-2C adrenergic receptor (Homo sapiens) (UniProt P18825). The experiment in a line: compounds altering alpha2C-coupled GIRK flux – cell-based, HEK293 alpha2C/GIRK1/2, thallium flux, primary screen (AID 624;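 active means fluorescence slope after compound addition differing from the mean of all screened samples at 99.7% confidence, in either direction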;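 further: slope of fluorescence ratio to pre-addition baseline per second over 15 to 24 s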). Conditions: thallium flux BTC fluorescence, at 10 µM, actives lie on both sides.
Experiment [7] is described as follows: blockers of RIG-like receptor reporter activation – cell-based, Sendai virus stimulus, luciferase, 10K MLSCN set, TLR/RLR signaling modifier project, primary screen (AID 602276;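 active means inhibition at or above 50% at 10 µM; inactive means inhibition below 50%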;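 further: firefly luciferase from ISG56 promoter only with Renilla not read in this screen; 0% = Sendai virus plus DMSO and 100% = medium plus DMSO without virus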). Conditions: HEK293 RL24 IRF3 luciferase reporter, at 10 µM, stronger effect = higher value.
The nature of experiment [8]: TLR3 IRF3 reporter activation blockers – cell-based, poly I:C stimulus, luciferase, 10K MLSCN set, primary screen (AID 602277;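 active means inhibition of the reporter signal at or above 50%; inactive means inhibition below 50%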). The conditions noted are these: HEK293-TLR3 RL24 IRF3 luciferase reporter, at 10 µM, stronger effect = higher value.

Chain of Alpha-2C adrenergic receptor (Homo sapiens) (P18825 whole entry, looked up): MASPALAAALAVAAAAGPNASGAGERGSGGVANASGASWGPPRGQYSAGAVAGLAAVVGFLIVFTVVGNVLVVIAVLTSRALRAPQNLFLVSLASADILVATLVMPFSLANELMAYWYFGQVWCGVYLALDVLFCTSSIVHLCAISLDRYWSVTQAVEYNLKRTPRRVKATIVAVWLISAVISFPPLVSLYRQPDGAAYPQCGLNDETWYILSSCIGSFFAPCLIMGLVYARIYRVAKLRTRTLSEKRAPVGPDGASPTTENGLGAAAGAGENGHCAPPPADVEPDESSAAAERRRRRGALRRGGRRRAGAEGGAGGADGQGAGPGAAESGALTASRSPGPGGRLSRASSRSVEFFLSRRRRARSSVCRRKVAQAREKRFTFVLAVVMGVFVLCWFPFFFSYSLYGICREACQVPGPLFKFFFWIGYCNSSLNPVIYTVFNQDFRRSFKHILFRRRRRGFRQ
Chain of Voltage-gated potassium channel subunit beta-2 (Rattus norvegicus) (P62483 whole entry, looked up): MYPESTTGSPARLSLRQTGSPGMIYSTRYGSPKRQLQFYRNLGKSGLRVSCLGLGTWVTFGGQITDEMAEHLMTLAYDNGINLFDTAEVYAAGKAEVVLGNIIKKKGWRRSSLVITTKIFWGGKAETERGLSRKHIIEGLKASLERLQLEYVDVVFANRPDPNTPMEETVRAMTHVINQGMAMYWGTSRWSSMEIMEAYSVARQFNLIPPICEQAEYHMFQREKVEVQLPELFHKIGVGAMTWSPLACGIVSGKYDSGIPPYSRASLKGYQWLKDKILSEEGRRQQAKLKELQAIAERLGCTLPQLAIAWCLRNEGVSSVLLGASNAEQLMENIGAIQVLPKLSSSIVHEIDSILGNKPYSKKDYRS

Turning to `COC(=O)C1=C(C)NC(C)=C(C(=O)OC)C1C(=O)OC1CCCCC1=O` (centres undefined), the cell count in experiment [1] amounted to 487. The inhibition (usually the drop in the measured response relative to a control, in per cent) in experiment [1] was 8.7% (inactive); in experiment [3] it was 61.1% (active); in experiment [7], 1.65% (inactive); in experiment [8], 27.7% (inactive). In addition, the inhibition of aggregation in experiment [2] was 32.7% (inactive). The nuclei count in experiment [2] is 87.8%; in experiment [3], 80.2%. For the same molecule, the fluorescence slope in experiment [4] was -0.425 (inactive). In experiment [5], the NADPH fluorescence slope was -3.3e-06 (inactive). In addition, in experiment [6], the slope was 0.00528 (inactive).

Turning to `CCC1CCCCN1S(=O)(=O)c1ccc(C(=O)Nc2nnc(-c3ccccc3Cl)o2)cc1` (centres undefined), the cell count in experiment [1] came to 322. The inhibition in experiment [1] was 5.2% (inactive); in experiment [3] it was -52.8% (inactive); in experiment [7] it was 18.8% (inactive); in experiment [8], 16.9% (inactive). Further, the inhibition of aggregation in experiment [2] was -1.5% (inactive). Besides, the results for the nuclei count in experiment [2] and in experiment [3] were 107% and 108%, respectively. Besides, the fluorescence slope in experiment [4] was -0.511 (inactive). Besides, the NADPH fluorescence slope in experiment [5] is -3.2e-05 (inactive). In addition, in experiment [6], the slope was 0.00627 (inactive).

Regarding `O=C(CN1C(=O)CSC1=O)Nc1ccc(N2CCOCC2)cc1`, the cell count in experiment [1] amounted to 700. The inhibition was -1% (inactive) in experiment [1], -27.8% (inactive) in experiment [3], -8.99% (inactive) in experiment [7] and -8.78% (inactive) in experiment [8]. Also, in experiment [2], the inhibition of aggregation is 15.2% (inactive). Moreover, the nuclei count in experiment [2] stood at 110%; in experiment [3], 113%. Further, the fluorescence slope in experiment [4] is -0.544 (inactive). Besides, in experiment [5], the NADPH fluorescence slope is -2.2e-05 (inactive). Besides, the slope in experiment [6] was 0.00569 (inactive).

As for `COCc1nnc(NS(=O)(=O)c2ccc(Br)cc2)s1`, the cell count in experiment [1] was found to be 757. The inhibition in experiment [1] was -12.1% (inactive); in experiment [3], 30.4% (inactive); in experiment [7], 18.1% (inactive); in experiment [8], 19.6% (inactive). Further, the inhibition of aggregation in experiment [2] is 13.5% (inactive). Moreover, the nuclei count was 102% in experiment [2] and 90.2% in experiment [3]. Also, the fluorescence slope in experiment [4] is -0.362 (inactive). The NADPH fluorescence slope in experiment [5] is 4.4e-05 (inactive). Moreover, the slope in experiment [6] is 0.00659 (inactive).

With `Nc1[nH]nc2nc(N3CCCC3)nc(-c3ccccc3)c12`, the cell count in experiment [1] worked out at 341. The inhibition in experiment [1] was -9.5% (inactive); in experiment [3] it was -53% (inactive); in experiment [7] it was 11.8% (inactive); in experiment [8] it was 18.8% (inactive). Also, the inhibition of aggregation in experiment [2] was 20.6% (inactive). The values for the nuclei count in experiment [2] and in experiment [3] were 60.5% and 117%, respectively. The fluorescence slope in experiment [4] was -0.477 (inactive). For the same molecule, the NADPH fluorescence slope in experiment [5] was -3.4e-05 (inactive). Further, the slope in experiment [6] was 0.00548 (inactive).

For `COc1ccc(-c2nnc(SCC(=O)N3CCOCC3)o2)cc1OC`, the cell count in experiment [1] was 603. Further, the inhibition was 19% (inactive) in experiment [1], 38.5% (inactive) in experiment [3], -13.3% (inactive) in experiment [7] and 4.93% (inactive) in experiment [8]. Besides, in experiment [2], the inhibition of aggregation is -39.9% (inactive). Besides, the results for the nuclei count in experiment [2] and in experiment [3] were 86.5% and 78.3%, respectively. Further, in experiment [4], the fluorescence slope was -0.54 (inactive). Moreover, the NADPH fluorescence slope in experiment [5] is 1.3e-05 (inactive). In experiment [6], the slope is 0.0068 (inactive).

Take `CN(C)c1ccc(C=Nc2ccc(N(C)C)cc2)cc1`: the cell count in experiment [1] is 345. For the same molecule, the inhibition in experiment [1] was 3.4% (inactive); in experiment [3] it was 14.2% (inactive); in experiment [7] it was -5.99% (inactive); in experiment [8], -19% (inactive). Moreover, the inhibition of aggregation in experiment [2] is -8.7% (inactive). Besides, the nuclei count amounted to 106% in experiment [2] and 118% in experiment [3]. For the same molecule, the fluorescence slope in experiment [4] is -0.512 (inactive). For the same molecule, in experiment [5], the NADPH fluorescence slope was -3.7e-05 (inactive). Besides, the slope in experiment [6] is 0.00615 (inactive).

In the case of `c1ccc(Cn2nnnc2CN2CCCC2)cc1`, in experiment [1], the cell count is 433. The inhibition is -9.4% (inactive) in experiment [1], -38.6% (inactive) in experiment [3], 14.5% (inactive) in experiment [7] and 19.4% (inactive) in experiment [8]. The inhibition of aggregation in experiment [2] is 2.6% (inactive). Further, the nuclei count was 100% in experiment [2] and 94% in experiment [3]. In addition, in experiment [4], the fluorescence slope is -0.499 (inactive). Moreover, in experiment [5], the NADPH fluorescence slope was -2.2e-05 (inactive). Also, the slope in experiment [6] is 0.00601 (inactive).

Turning to `CCOC(=O)c1nnc2cc(-c3ccc(Br)cc3)nn2c1C`, the cell count in experiment [1] amounted to 606. Also, the inhibition is -1.7% (inactive) in experiment [1], -89.5% (inactive) in experiment [3], -72.6% (inactive) in experiment [7] and -129% (inactive) in experiment [8]. Besides, the inhibition of aggregation in experiment [2] is -4.4% (inactive). The figures for the nuclei count in experiment [2] and in experiment [3] were 98.8% and 105%, respectively. Also, in experiment [4], the fluorescence slope was -0.558 (inactive). Moreover, the NADPH fluorescence slope in experiment [5] is -6.5e-06 (inactive). Moreover, the slope in experiment [6] is 0.006 (inactive).

As for `CCCCn1c(CN(C)Cc2ccccc2)nc2c1c(=O)n(C)c(=O)n2C`, the cell count in experiment [1] was determined as 227. The inhibition in experiment [1] was -6.1% (inactive); in experiment [3] it was 16.4% (inactive); in experiment [7], -18.7% (inactive); in experiment [8], -58.3% (inactive). In experiment [2], the inhibition of aggregation is 13.2% (inactive). Besides, the results for the nuclei count in experiment [2] and in experiment [3] were 57% and 103%, respectively. The fluorescence slope in experiment [4] is -0.605 (inactive). For the same molecule, the NADPH fluorescence slope in experiment [5] was -6.4e-05 (inactive). Moreover, the slope in experiment [6] was 0.00658 (inactive).

Turning to `Cn1c(=O)[nH]c(=O)c2c1nc(N1CCCCC1)n2CCSc1ncccn1`, in experiment [1], the cell count worked out at 637. The inhibition in experiment [1] was -11.8% (inactive); in experiment [3] it was -20.6% (inactive); in experiment [7], 10% (inactive); in experiment [8], 25.5% (inactive). Further, the inhibition of aggregation in experiment [2] was -16.6% (inactive). Also, the nuclei count in experiment [2] is 93%; in experiment [3], 122%. Moreover, in experiment [4], the fluorescence slope was -0.438 (inactive). The NADPH fluorescence slope in experiment [5] was -6.7e-05 (inactive). The slope in experiment [6] was 0.00492 (inactive).

As for `COc1cccc(-c2nnc(SCC(=O)N3CCCc4ccccc43)o2)c1`, in experiment [1], the cell count was 642. For the same molecule, the inhibition in experiment [1] was 3.6% (inactive); in experiment [3], -56.4% (inactive); in experiment [7] it was 5.85% (inactive); in experiment [8], 26.1% (inactive). In addition, in experiment [2], the inhibition of aggregation was -6.3% (inactive). The values for the nuclei count in experiment [2] and in experiment [3] were 100% and 109%, respectively. Further, the fluorescence slope in experiment [4] was -0.378 (inactive). Moreover, the NADPH fluorescence slope in experiment [5] is -5e-05 (inactive). Also, the slope in experiment [6] was 0.00375 (inactive).

Take `CCc1cccc(NC(=O)Cn2cc3c(n2)CCCC3)c1`: the cell count in experiment [1] came out at 759. For the same molecule, the inhibition in experiment [1] is -2.8% (inactive); in experiment [3], -27.9% (inactive); in experiment [7], 13.7% (inactive); in experiment [8], 26.6% (inactive). Besides, in experiment [2], the inhibition of aggregation is 7.5% (inactive). The figures for the nuclei count in experiment [2] and in experiment [3] were 101% and 113%, respectively. For the same molecule, the fluorescence slope in experiment [4] is -0.506 (inactive). Further, in experiment [5], the NADPH fluorescence slope was -2.1e-05 (inactive). Moreover, the slope in experiment [6] is 0.0103 (active).

For the molecule `COc1ccc(NC(=O)c2ccco2)cc1NC(=O)c1cccs1`, the cell count in experiment [1] was found to be 400. In addition, the inhibition is 3.8% (inactive) in experiment [1], 13.8% (inactive) in experiment [3], -10.6% (inactive) in experiment [7] and -14.2% (inactive) in experiment [8]. Besides, the inhibition of aggregation in experiment [2] was 4.3% (inactive). Further, the nuclei count in experiment [2] stood at 95.9%; in experiment [3], 92.8%. For the same molecule, the fluorescence slope in experiment [4] is -0.421 (inactive). Further, the NADPH fluorescence slope in experiment [5] was 2.6e-05 (inactive). In experiment [6], the slope is 0.00585 (inactive).
